Results filed as inconclusive are left out. Entries that show only a call come without a potency. The source made the active and inactive calls. Calls follow the shape of the dose curve; as a rule, active = well fitted cell-killing curve with a large enough effect in the repeat runs; inconclusive = weak or mixed curves, or effect the other way; inactive = flat fitted curve, though single readings scatter.
Potency is read from the fitted curve at half-maximal effect.

The nature of this assay: qHTS assay to identify small molecule agonists of the sonic hedgehog signaling (Shh) pathway - cell viability counter screen (AID 1259366). Also: nearly all actives have a fitted effect of over 50% in size. Conditions: NIH/3T3 Gli1-Luc viability, CellTiter-Fluor, 24 h; series mostly up to 92.4 µM. An excerpt:
National Center for Advancing Translational Sciences [NCATS]
NIH Chemical Genomics Center [NCGC]
U.S. Environmental Protection Agency [EPA]
National Institutes of Environmental Health Sciences [NIEHS]
National Toxicology Program [NTP]
U.S. Food and Drug Administration [FDA]
The sonic hedgehog (Shh) pathway is essential for normal embryonic development. Dysregulation of the Shh pathway can cause severe developmental defects in organs. Therefore chemicals that interfere with the pathway are potential developmental toxicants. A cell line designated 3T3Gli1-Luc (DMB/OARSA/CFSAN/FDA, Laurel, MD), a NIH/3T3 derived clone containing stably integrated Gli1-Luc reporter is used to detect chemical interference of the Shh pathway, by changes in the expression of the firefly Luc gene under the control of the Gli1 transcriptional response element. This cell line was used to screen Tox21 libraries for identifying and prioritizing the potential developmental toxicants that interfere Shh pathway. The cytotoxicity of the compounds was tested in parallel by measuring the cell viability using CellTiter-Fluor assay system (Promega, Madison, WI) in the same wells.
Tox21 Assay Protocol Summary:
3T3 Gli1-Luc cells were dispensed at 2,000 per well in 5uL of culture medium into white solid bottom 1536-well plates (Greiner Bio-One, Monroe, NC) using a Multidrop Combi (Thermo Scientific, Waltham, MA) dispenser. The assay plates were incubated at 37 C and 5% CO2 for 4hr, and then 23nL of compounds dissolved in DMSO and positive control were transferred using a Pintool station (Wako, San Diego, CA). The assay plates were incubated at 37C and 5% CO2 for 24hr. For viability read, after 23hr of compound treatment, 1uL of CellTiter-Fluor reagent (Promega Corporation, Madison, WI) was added to each well of the assay plates using Flying Reagent Dispenser (FRD, Aurora Discovery, San Diego, CA) and incubated the assay plates at 37C for 1hr. The fluorescence signal was quantified using a ViewLux plate reader (Perkin Elmer, Shelton, CT).
In general terms: In qHTS, concentration-response curves come from the screen itself.
`CC(=O)c1ccc[nH]1`: the Potency entry was “inactive”. For the compound `CC(C)N=C=NC(C)C`, the Potency entry was “inactive”.

Regarding `CC(C)CC(O)CC(C)C`, the Potency entry is “inactive”. As for `CCC1CCC(CCC(=O)O)C1` (stereo not given), the Potency entry was “inactive”.

In the case of `CCCCCCCCCCCCCCCCCC(=O)OCC(CC)CCCC` (stereo not given), the Potency result was “inactive”. With `O=C1CC[C@@H](C(=O)O)N1`, the Potency entry was “inactive”. `CCCCCCCCCCCCCCCC(=O)OCC`: the Potency result was “inactive”. `C=CC(=O)NC(C)C`: the Potency entry is “inactive”. Turning to `CCCC(=O)OC(=O)CCC`, the Potency entry is “inactive”. `CCCCOCCOC(=O)c1cccnc1`: the Potency entry is “inactive”. For `CCC(C)(C)C(=O)O`, the Potency entry is “inactive”.

Take `CC(CO)(CO)C(=O)O`: the Potency entry was “inactive”. With `C/C(C=O)=C\c1ccccc1`, the Potency entry was “inactive”. Turning to `Cc1ccc(NC(=O)N(C)C)cc1NC(=O)N(C)C`, the Potency entry is “inactive”. `O=C(O)c1ccc(O)cc1O`: the Potency entry was “inactive”. As for `Cc1cc(CCC(=O)OCCOCCOCCOC(=O)CCc2cc(C)c(O)c(C(C)(C)C)c2)cc(C(C)(C)C)c1O`, the Potency result was “inactive”.

In the case of `CC(C)(O)c1coc(S(=O)(=O)NC(=O)Nc2c3c(cc4c2CCC4)CCC3)c1`, the Potency entry was “inactive”. To `CCN(CC)C(=O)N1CCN(C)CC1` belongs “inactive”; to `COc1cc(S(=O)(=O)Nc2ccccc2)c(OC)cc1N`, “inactive”.

For the compound `Cc1ccc2c(c1)CCCN2`, the Potency entry is “inactive”. As to `CC(=O)OCC1=C(C(=O)O)N2C(=O)[C@@H](NC(=O)CSc3ccncc3)[C@H]2SC1`, the Potency entry was “inactive”. The result for `O=C1NC(=O)c2cccc3cccc1c23` reads “inactive”. Turning to `CCCCCCCCCCCCCC(=O)OCC(O)CO` (stereo not given), the Potency result is “inactive”.

Turning to `CC(=O)OCC(C)C`, the Potency entry was “inactive”. With `O=C(NS(=O)(=O)/C=C/c1ccccc1)c1ccc(F)cc1Cl`, the Potency entry is “inactive”. To `CC(=O)OCCC1CCCCC1` belongs “inactive”; to `O=[N+]([O-])C1(Br)COCOC1`, 43.3 µM (active); to `O=C(Nc1ccc(C(=O)O)c(O)c1)c1ccccc1`, “inactive”. Regarding `CC(C)(C(=O)c1cccnc1)c1cccnc1`, the Potency result was “inactive”.

For the compound `CC(C)c1ccc(C(=O)N=C(N)N)cc1S(C)(=O)=O`, the Potency result was “inactive”. For the compound `COc1cc(NCc2ccc3nc(N)nc(N)c3c2C)cc(OC)c1OC`, the Potency was 15 µM (active). As to `CSSc1ccoc1C`, the Potency result is “inactive”. The result for `CC(=O)N[C@@H](Cc1ccc(O)cc1)C(=O)O` reads “inactive”; that for `Cc1ccc(Cl)cc1N`, “inactive”. Take `CCOC(=O)C(C)O` (stereo not given): the Potency entry was “inactive”. In the case of `CC(C)COC(=O)COc1cc(Cl)c(Cl)cc1Cl`, the Potency result is “inactive”. Take `CCOCCC(=O)OCC`: the Potency result is “inactive”.

Take `COC(C)(C)OC`: the Potency result is “inactive”.

`CC(=O)NCCO`: the Potency entry was “inactive”. To `O=NN(CCCl)C(=O)NCCCl` belongs “inactive”.

The record behind these values is PubChem BioAssay (Tox21).
